# Assay results from PubChem BioAssay.
# Active and inactive are the calls of the source.
# Experiment: fission yeast growth modulation, primary screen, strain 972, OD600, 24 h, no modulator (AID 1090);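 also: basal condition with compound alone and no growth modifier present; test concentration not given here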
# Conditions: S. pombe 972 growth, higher = more signal, called active from +8 up or from −8 down
row,SMILES,z-score
1,C[C@@]1([C@@H](NS(=O)(=O)c2cccc3cccnc23)c2ccc(-c3ccccc3)cc2)C[C@H]1C1CCCCC1,0.381 (inactive)
2,O=C1O[C@H](c2ccccc2)[C@H](c2ccccc2)N2[C@H]1[C@@H](C(=O)N1CCN(c3ncccn3)CC1)[C@]1(C(=O)Nc3ccc(C#CC4(O)CCCCCC4)cc31)[C@H]2c1ccc(O)cc1,-0.391 (inactive)
3,C=CCC(OC(C)=O)[C@@H]1[C@@H](N(Cc2ccc(-c3ccccc3)cc2)C(=O)Cc2ccc(OC)cc2)c2cc(OCCCO)ccc2N1C(=O)c1ccc2ccccc2c1 (stereo not given in full),0.121 (inactive)
4,O=C(NC1CC1)[C@@H]1c2ccccc2C(=O)N(C2CCCCC2)[C@H]1c1ccc(CO)cc1,-0.0911 (inactive)
5,COC(=O)[C@@]1(Cc2ccccc2)[C@H]2c3cc(C(=O)N(C)C)n(Cc4nc5ccccc5[nH]4)c3C[C@H]2CN1C(=O)c1ccccc1,0.338 (inactive)
6,C=CCOC(=O)[C@@H]1[C@H]2C(=O)O[C@H](c3ccccc3)[C@H](c3ccccc3)N2[C@H](c2ccc(OCCOC(=O)[C@@H]3C[C@@H]4C(=O)N[C@@H](CC(C)C)C(=O)N4[C@@H]3c3ccc(O)cc3)cc2)[C@@]12C(=O)Nc1ccc(I)cc12,1.63 (inactive)
7,COCCOC(=O)N1C(=O)[C@@]2(c3cc(C#CCNC(N)=O)ccc31)[C@H](C(N)=O)[C@H]1C(=O)O[C@H](c3ccccc3)[C@H](c3ccccc3)N1[C@@H]2c1ccc(O)cc1,-0.173 (inactive)
8,C=CCNC(=O)[C@H]1[C@@H]2C(=O)O[C@@H](c3ccccc3)[C@@H](c3ccccc3)N2[C@@H](c2ccc(OCCO)cc2)[C@]12C(=O)Nc1ccc(C#Cc3ccc(OC)cc3)cc12,2.1 (inactive)
9,CN1C(=O)C2C=CC(C(O)c3ccc(I)cc3)N(N(c3ccccc3)c3ccccc3)C2C1=O (stereo not given),1.38 (inactive)
10,Cc1ccc(S[C@]2(C(=O)NCc3ccccc3)CC(=O)N(Cc3ccccc3Cl)[C@@H]2c2ccc(CO)cc2)cc1,-0.0114 (inactive)
11,C[C@]1(C(=O)O)c2ccccc2C(=O)N(Cc2cc(C(F)(F)F)cc(C(F)(F)F)c2)[C@H]1c1ccc(CO)cc1,0.559 (inactive)
12,COC(=O)C(CC#Cc1ccc2c(c1)[C@]1(C(=O)N2)[C@H](C(N)=O)[C@H]2C(=O)O[C@H](c3ccccc3)[C@H](c3ccccc3)N2[C@@H]1c1ccccc1OCCO)C(=O)OC,0.943 (inactive)
13,COC(=O)[C@@]1(Cc2ccc(F)cc2)[C@H]2c3cc(C(=O)N(C)C)n(Cc4ccc(C(F)(F)F)nc4)c3C[C@H]2CN1C(=O)c1ccccc1,0.909 (inactive)
14,CCN1C(=O)C2CC(=O)C3C(CN(S(=O)(=O)c4ccc(C)cc4)C3c3ccc(C)cc3)C2C1=O (stereo not given),0.616 (inactive)
15,C=C[C@H](OC)[C@@H](O)c1ccc(OC)c(O)c1,0.242 (inactive)
16,CCCCCN1CC=CC23O[C@@H]4/C=C\CCCOC(=O)C4[C@H]2C(=O)N(CCCCCO)[C@@H]3C1=O (stereo not given in full),-0.383 (inactive)
17,CC(C)C[C@H]1NC(=O)CNC(=O)[C@@]23C(=O)N[C@@H](Cc4ccccc4)C2[C@H](C)[C@@]2(C)O[C@H]2C3/C=C/C/C=C\CNC1=O (stereo not given in full),0.189 (inactive)
18,C=CCNC(=O)[C@@H]1[C@H]2C(=O)O[C@H](c3ccccc3)[C@H](c3ccccc3)N2[C@H](c2ccc(OCCO)cc2)[C@@]12C(=O)Nc1ccc(C#CCNC(N)=O)cc12,-0.279 (inactive)

row,SMILES,z-score
1,CC(C)[Si](C#Cc1ccccc1)(O[C@H](c1ccccc1)c1cn(Cc2ccccc2)nn1)C(C)C,-19.9 (active)
2,C=C(C(=O)CC[C@@H](OC(=O)c1cccnc1)c1cccc(OCCO)c1)C(C)C,-0.0738 (inactive)
3,CCCCN1CC=CC23O[C@@H]4/C=C\CCC(C)OC(=O)C4[C@H]2C(=O)N(CCO)[C@@H]3C1=O (stereo not given in full),-1.02 (inactive)
4,O=C/C=C/c1ccc(-c2ccccc2)cc1,-19.9 (active)
5,COc1cc(CO)cc(I)c1O[C@H]1C=C(C(=O)NCCO)C[C@@H](N(CCN2CCOCC2)C(=O)C2CCCO2)[C@@H]1O (stereo not given in full),-0.455 (inactive)
6,CC(C)C[C@@H]1NC(=O)[C@H]2C[C@@H](C(=O)O)[C@@H](c3cccc(OCCO)c3)N2C1=O,-0.907 (inactive)
7,COc1cc(Cc2cc3c(c(CCc4ccccc4)n2)[Si](C(C)C)(C(C)C)O[C@H]3c2ccccc2)cc(OC)c1OC,-19.9 (active)
8,C=CCNC(=O)[C@@H]1[C@H]2C(=O)O[C@H](c3ccccc3)[C@H](c3ccccc3)N2[C@H](c2ccc(O)cc2)[C@@]12C(=O)Nc1ccc(C#CC3=CCCCC3)cc12,0.185 (inactive)
9,Cc1cccc([C@H]2C[C@H]3C(Br)=C[C@@]2(CO)C(=O)[C@]32CO2)c1,-2.89 (inactive)
10,COCCOC(=O)N1C(=O)[C@@]2(c3cc(C#CCCO)ccc31)[C@H](C(=O)N1CCN(c3ncccn3)CC1)[C@H]1C(=O)O[C@H](c3ccccc3)[C@H](c3ccccc3)N1[C@@H]2c1ccc(OCCO)cc1,1.9 (inactive)
11,COC(=O)[C@H](Cc1ccccc1)N1CC(C)(OC)O[C@@H](Cc2ccccc2)[C@H]1/C=C/C1CC1 (stereo not given in full),-2.37 (inactive)
12,CCOC(=O)C1=CCC(c2ccncc2)N(S(=O)(=O)c2ccc(C)cc2)C1 (stereo not given),-2.69 (inactive)
13,COC(=O)[C@@]1(Cc2ccc(F)cc2)[C@H]2c3cc(C(=O)N4CCCC4)n(Cc4ccc(C(F)(F)F)nc4)c3C[C@H]2CN1C(=O)c1ccccc1,1.17 (inactive)
14,COCCOC(=O)N1C(=O)[C@@]2(c3cc(C#CCNC(N)=O)ccc31)[C@H](c1ccccc1OCCO)N1[C@H](c3ccccc3)[C@H](c3ccccc3)OC(=O)[C@H]1[C@@H]2C(=O)N1CCCCCCC1,0.47 (inactive)
15,CCCCC(=C=CC[C@@H](O)c1ccccc1OCCO)C[C@@H](O)c1ccccn1,-0.314 (inactive)
16,O=C(NCC(F)(F)F)[C@@H]1c2ccccc2C(=O)N(Cc2cc(C(F)(F)F)cc(C(F)(F)F)c2)[C@H]1c1ccc(CO)cc1,0.459 (inactive)
17,CC(CO)N1C(=O)[C@@H]2[C@H]3C(=O)OCC=C[C@H]3OC23C=CCN(c2ccc4ccccc4c2)C(=O)[C@@H]13 (stereo not given in full),-0.688 (inactive)
